From the supplement of paper PMC7530171
Where a name gives a salt, the structure may show the parent alone. ± gives the standard deviation.

test system: THP-1; assay: THP-1 cell loss relative to DMSO control; higher = more host cell loss (toxicity); extreme values may be limits of the assay; conditions: 10 µM; 4 days; infection: M. tuberculosis H37Rv
Procedure: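 OICR kinase inhibitor library screened in duplicate at 10 uM against M. tuberculosis-infected THP-1 macrophages, 4 days at 37 C. THP-1 cell loss (cytotoxicity or loss of adherence) was quantified from Hoechst-stained nuclei counts by high-content imaging and normalised to the 1% DMSO control; 100 = complete loss of host cells.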

First: Cc1c[nH]c(/C=C2\C(=O)Nc3ccccc32)c1CCC(=O)O
Second: O=C1Cc2c([nH]c3ccc(Br)cc23)-c2ccccc2N1 [Kenpaullone]
The THP-1 cell loss of the first is lower: 10.8 ± 15% for the first, 100% for the second.

CN(c1ccccc1CNc1nc(Nc2ccc3c(c2)CC(=O)N3)ncc1C(F)(F)F)S(C)(=O)=O and CSc1cccc(Nc2ncc3cc(-c4c(Cl)cccc4Cl)c(=O)n(C)c3n2)c1 are the same in THP-1 cell loss: 100% for the first, 100% for the second.

Going from CN1CCC(COc2cnc(-c3cccc(Cn4nc(-c5cccc(C#N)c5)ccc4=O)c3)nc2)CC1 to Cc1ccc(NC(=O)c2ccc(CN3CCN(C)CC3)cc2)cc1Nc1nccc(-c2cccnc2)n1 [Imatinib Mesylate], the THP-1 cell loss falls from 90.4 ± 14% to 9.14 ± 13%.

First: Cn1c(Nc2ccc(C(F)(F)F)cc2)nc2cc(Oc3ccnc(-c4ncc(C(F)(F)F)[nH]4)c3)ccc21
Second: CNC(=O)c1cc(Oc2ccc(NC(=O)Nc3ccc(Cl)c(C(F)(F)F)c3)c(F)c2)ccn1
The THP-1 cell loss of the first is higher: 100% for the first, 43.8 ± 13% for the second.

Cc1ccccc1-n1c(Cn2nc(-c3cccc(O)c3)c3c(N)ncnc32)nc2cccc(C)c2c1=O and Nc1cccc(-c2cc3c(Oc4cccc(O)c4)ncnc3[nH]2)c1 are within error of each other in THP-1 cell loss: 43.9 ± 23% for the first, 25.7 ± 7.3% for the second.

Going from Nc1nccc(-c2c(-c3ccc(F)cc3)ncn2C2CCCCC2)n1 to COc1nccc(-c2c(-c3ccc(F)cc3)ncn2C2CCNCC2)n1, the THP-1 cell loss falls from 75 ± 8.6% to 4.97 ± 0.45%.

NC(=O)c1ccc(-c2nc(-c3ccc4c(c3)OCCO4)c(-c3ccccn3)[nH]2)cc1 and Cc1cccc(-c2[nH]c(C(C)(C)C)nc2-c2ccc3c(c2)OCO3)n1 are within error of each other in THP-1 cell loss: 43.2 ± 50% for the first, 74 ± 1.8% for the second.

Compared with O=S(=O)(c1cccc2cnccc12)N1CCCNCC1 [Fasudil HCl], Nc1ccc(-c2cccc3c(=O)cc(N4CCOCC4)oc23)cc1 is higher in THP-1 cell loss: 0.204 ± 0.29% for the first, 39.6 ± 3.5% for the second.

COc1cc(Nc2ncc(F)c(Nc3ccc4c(n3)NC(=O)C(C)(C)O4)n2)cc(OC)c1OC and COc1cc2nccc(Oc3ccc(NC(=O)Nc4ccc(F)cc4F)c(F)c3)c2cc1OC are within error of each other in THP-1 cell loss: 63.4 ± 52% for the first, 8.51 ± 5.2% for the second.

Compared with COc1cc(O)c2c(c1)/C=C/C[C@H](O)[C@H](O)C(=O)/C=C\C[C@H](C)OC2=O [(5Z)-7-Oxozeaenol], COc1cc(C[C@H]2C(=O)OC[C@@H]2Cc2ccc(OC)c(OC)c2)ccc1O [Arctigenin] is lower in THP-1 cell loss: 100% for the first, 35 ± 18% for the second.

Compared with C[C@@H]1CN(CC(=O)Nc2ccc3c(c2)Cc2cccc(-c4cc(=O)cc(N5CCOCC5)o4)c2S3)C[C@H](C)O1, Cc1cc(N2CCOCC2)cc2[nH]c(-c3c(NC[C@@H](O)c4cccc(Cl)c4)cc[nH]c3=O)nc12 is lower in THP-1 cell loss: 100% for the first, 21.7 ± 10% for the second.

Cn1cc(-c2cnc3ccc4ccc(CS(=O)(=O)NCc5ccccn5)cc4c(=O)c3c2)cn1 and CCCS(=O)(=O)Nc1ccc(F)c(C(=O)c2c[nH]c3ncc(-c4ccc(Cl)cc4)cc23)c1F are within error of each other in THP-1 cell loss: 52.3 ± 67% for the first, 100% for the second.

First: c1cc(-c2cnn3cc(-c4ccc(OCCN5CCCCC5)cc4)cnc23)ccn1 [Dorsomorphin dihydrochloride]
Second: FC(F)(F)c1ccc(/C=C/c2nc(COc3ccc(CCCCn4ccnn4)cc3)co2)cc1 [Mubritinib]
The THP-1 cell loss of the first is higher: 100% for the first, 51 ± 24% for the second.

Going from N#CC[C@H](C1CCCC1)n1cc(-c2ncnc3[nH]ccc23)cn1 to CCOc1cc(N2CCC(O)CC2)ccc1Nc1ncc2c(n1)N(C)c1ccccc1C(=O)N2C, the THP-1 cell loss rises from 26.3 ± 7.9% to 100%.

First: Nc1ncnc(Nc2ccc(OCc3ccccc3)c(Cl)c2)c1/C=N/OCCN1CCOCC1
Second: Cc1cc(Nc2cc(CN3CCOCC3)c3nc(C)c(Cc4ccc(Cl)cc4F)n3n2)n[nH]1
The THP-1 cell loss of the first is lower: 38.7 ± 4.5% for the first, 100% for the second.

First: O=C1Cc2c([nH]c3ccc([N+](=O)[O-])cc23)-c2ccccc2N1 [Alsterpaullone]
Second: N#C/C(=C\c1ccc(O)c(O)c1)C(=O)NCc1ccccc1
The THP-1 cell loss of the first is higher: 100% for the first, 0.71 ± 1% for the second.

O=C(NOCC1CC1)c1ccc(F)c(F)c1Nc1ccc(I)cc1Cl and CC[C@@H]1C(=O)N(C)c2cnc(Nc3ccc(C(=O)NC4CCN(C)CC4)cc3OC)nc2N1C1CCCC1 are the same in THP-1 cell loss: 100% for the first, 100% for the second.

With CCN(CC)CCNC(=O)c1ccc2nc(-c3ccccc3)c(-c3ccc(CN4CCC(n5c(=O)[nH]c6ccccc65)CC4)cc3)nc2c1 [Merck-22-6] the THP-1 cell loss was 100%.
